PubChem BioAssay
A number with no mark means an inactive call. For some assays here: Entries with a potency or affinity are not part of this list. The source made the active and inactive calls. Unless noted, how the calls were made is not given here.

How the values were obtained:
[1] = antimalarial activity against Dd2 strain (AID 2302;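 active means growth inhibition above 50% at the single 2 µM test dose, taken to imply half-maximal potency below 2 µM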;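 further: 0% = DMSO untreated growth and 100% = chloroquine plus artemisinin killed control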); conditions: P. falciparum Dd2 in RBCs, LDH growth readout, 72 h; at 2 µM; hits give high values
[2] = HepG2 cytotoxicity, primary screen, cytotoxicity control for P. falciparum antimalarial project, cell-based, ATP luminescence (AID 2303;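 active means inhibition above 50%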;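 further: 0% = DMSO wells and 100% = digitonin-killed cells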); conditions: HepG2 viability, 24-48 h, at 10 µM, hits give high values
[3] = biological target: L-lactate dehydrogenase (Plasmodium falciparum (isolate CDC / Honduras)) (UniProt Q27743); assay: PfLDH activity inhibition – cell lysate, 3D7 strain, counter-screen for P. falciparum growth inhibition project (AID 2304);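 further: 0% = vehicle and 100% = reference inhibitor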; conditions: P. falciparum 3D7 crude extract, LDH APAD/NBT absorbance; at 2 µM; hits give high values
[4] = inhibition of 3D7 malaria parasite growth – strain 3D7 (AID 2306);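 further: 0% = DMSO wells and 100% = chloroquine plus artemisinin control wells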; conditions: P. falciparum 3D7 erythrocytic growth, LDH absorbance, 72 h; at 2 µM; hits give high values
[5] = biological target: Calcium-dependent protein kinase 1 (Plasmodium falciparum (isolate 3D7)) (UniProt P62344); assay: PfCDPK1 kinase inhibitors, biochemical, TCAMS library (AID 1159585; cut-off not given, nearly all actives have IC50 up to about 0.98 µM;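 further: inhibitors leave more ATP so luminescence rises with inhibition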); conditions: recombinant PfCDPK1, Kinase-Glo ATP depletion luminescence
[6] = biological target: Plasmodium falciparum protein kinase 6 (PK6, PF3D7_1337100) (UniProt Q8IDW1); assay: PfPK6 kinase inhibitors, biochemical, TCAMS library (AID 1159586); conditions: recombinant PfPK6, Kinase-Glo ATP depletion luminescence
[7] = biological target: Protein kinase 7 (PK7), Plasmodium falciparum 3D7 (PF3D7_0213400) (UniProt Q7YTF7); assay: inhibition of Plasmodium PK7 catalytic activity – biochemical, TCAMS antimalarial set, Kinase-Glo luminescence (AID 1159587); conditions: recombinant PfPK7, Kinase-Glo ATP depletion luminescence
[8] = biological target: Calcium-dependent protein kinase 4 (Plasmodium falciparum (isolate 3D7)) (UniProt Q8IBS5); assay: PfCDPK4 kinase inhibitors, biochemical, TCAMS library (AID 1159588; cut-off not given, nearly all actives have IC50 up to about 0.91 µM); conditions: recombinant PfCDPK4, Kinase-Glo ATP depletion luminescence
Chain of Calcium-dependent protein kinase 4 (Plasmodium falciparum (isolate 3D7)) (Q8IBS5 whole entry, looked up): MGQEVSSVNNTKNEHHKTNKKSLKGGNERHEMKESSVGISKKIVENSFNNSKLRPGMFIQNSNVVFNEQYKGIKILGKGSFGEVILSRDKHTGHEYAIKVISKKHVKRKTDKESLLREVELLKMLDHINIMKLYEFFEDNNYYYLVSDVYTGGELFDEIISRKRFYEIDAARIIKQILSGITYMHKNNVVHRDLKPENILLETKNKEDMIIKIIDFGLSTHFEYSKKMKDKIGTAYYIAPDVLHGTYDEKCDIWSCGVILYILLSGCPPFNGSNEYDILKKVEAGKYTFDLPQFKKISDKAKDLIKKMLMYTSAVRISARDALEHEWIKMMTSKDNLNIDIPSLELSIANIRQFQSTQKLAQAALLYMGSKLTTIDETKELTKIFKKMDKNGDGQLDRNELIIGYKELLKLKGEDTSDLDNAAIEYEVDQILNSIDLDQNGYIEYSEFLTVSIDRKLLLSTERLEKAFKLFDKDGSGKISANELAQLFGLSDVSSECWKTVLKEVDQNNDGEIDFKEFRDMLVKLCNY

Chain of Protein kinase 7 (PK7), Plasmodium falciparum 3D7 (PF3D7_0213400) (Q7YTF7 1-343): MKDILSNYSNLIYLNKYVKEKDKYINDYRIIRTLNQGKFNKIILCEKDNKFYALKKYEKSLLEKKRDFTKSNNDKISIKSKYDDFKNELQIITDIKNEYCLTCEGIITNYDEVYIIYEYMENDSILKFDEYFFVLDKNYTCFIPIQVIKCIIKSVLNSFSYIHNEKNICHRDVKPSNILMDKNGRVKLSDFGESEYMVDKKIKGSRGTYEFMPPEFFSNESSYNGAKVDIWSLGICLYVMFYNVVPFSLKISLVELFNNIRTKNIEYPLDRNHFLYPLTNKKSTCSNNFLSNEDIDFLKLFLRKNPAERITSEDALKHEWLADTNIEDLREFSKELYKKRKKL
Chain of Calcium-dependent protein kinase 1 (Plasmodium falciparum (isolate 3D7)) (P62344 whole entry, looked up): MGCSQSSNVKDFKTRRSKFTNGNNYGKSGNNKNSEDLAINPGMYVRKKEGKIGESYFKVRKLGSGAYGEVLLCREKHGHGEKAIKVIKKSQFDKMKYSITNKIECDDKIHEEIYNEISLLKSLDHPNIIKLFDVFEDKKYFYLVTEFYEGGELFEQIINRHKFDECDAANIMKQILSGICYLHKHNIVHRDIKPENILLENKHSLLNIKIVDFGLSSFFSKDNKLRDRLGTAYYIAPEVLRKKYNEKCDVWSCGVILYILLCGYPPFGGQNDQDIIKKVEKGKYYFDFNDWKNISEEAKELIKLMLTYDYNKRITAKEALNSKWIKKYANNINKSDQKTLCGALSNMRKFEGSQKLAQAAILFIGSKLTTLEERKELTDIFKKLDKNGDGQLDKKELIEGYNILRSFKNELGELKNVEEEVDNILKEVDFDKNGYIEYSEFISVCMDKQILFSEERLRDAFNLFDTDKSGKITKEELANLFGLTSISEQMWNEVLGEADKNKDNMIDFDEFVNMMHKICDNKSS
Chain of L-lactate dehydrogenase (Plasmodium falciparum (isolate CDC / Honduras)) (Q27743 whole entry, looked up): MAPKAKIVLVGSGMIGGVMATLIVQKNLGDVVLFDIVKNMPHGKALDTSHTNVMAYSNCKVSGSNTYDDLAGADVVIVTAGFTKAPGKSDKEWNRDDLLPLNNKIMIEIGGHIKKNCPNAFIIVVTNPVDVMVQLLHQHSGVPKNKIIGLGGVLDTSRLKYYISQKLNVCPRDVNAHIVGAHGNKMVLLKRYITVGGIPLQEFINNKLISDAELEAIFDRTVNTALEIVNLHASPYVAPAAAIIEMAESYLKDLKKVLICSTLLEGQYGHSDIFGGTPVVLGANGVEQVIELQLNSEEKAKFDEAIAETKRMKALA
Chain of Plasmodium falciparum protein kinase 6 (PK6, PF3D7_1337100) (Q8IDW1 1-305): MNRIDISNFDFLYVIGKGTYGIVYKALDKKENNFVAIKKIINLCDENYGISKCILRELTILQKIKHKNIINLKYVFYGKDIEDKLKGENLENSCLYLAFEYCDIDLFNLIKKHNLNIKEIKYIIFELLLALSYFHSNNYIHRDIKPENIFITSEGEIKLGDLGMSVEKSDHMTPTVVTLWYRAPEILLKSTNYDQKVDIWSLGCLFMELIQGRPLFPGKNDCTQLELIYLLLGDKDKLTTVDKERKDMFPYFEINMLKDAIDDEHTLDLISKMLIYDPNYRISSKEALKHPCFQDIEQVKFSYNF

Compound	growth inhibition [1]	inhibition [2]	inhibition [3] [%]	growth inhibition [4]	outcome [5]	outcome [6]	outcome [7]	outcome [8]
COC(=O)c1cccc(NC(=O)NCCNc2ccnc(Nc3ccc(F)cc3)n2)c1	5%	10%	-6	93% (active)	inactive	inactive	inactive	inactive
Cc1cccc2[nH]c(-c3cccc(-c4ccc(CNCc5cccc(N)c5)cc4)c3)nc12	93% (active)	19%	-3	101% (active)	inactive	inactive	inactive	inactive
N#Cc1ccc(-c2ccc(C(=O)NCCCCN3CCC(c4ccc5c(c4OCc4ccncc4)CCCC5)CC3)cc2)cc1	57% (active)	41%	1	81% (active)	inactive	inactive	inactive	inactive
C=CC[C@@H](C(=O)OCC)[C@@H]1[C@@H](N(CC=C)C(=O)OC(C)(C)C)CCN1C(=O)OCc1ccccc1	68% (active)	2%	4	92% (active)	inactive	inactive	inactive	inactive
Cc1[nH]c(C)c(-c2ccc(CCc3ccc(F)cc3F)cc2)c(=O)c1Cl	97% (active)	5%	-4	98% (active)	inactive	inactive	inactive	inactive
CCCC(C)NC(=O)/C=C/c1ccccc1-c1cccc(OC)c1 (stereo not given)	59% (active)	0%	3	87% (active)	inactive	inactive	inactive	inactive
Clc1ccc2c(NCc3ccc4c(c3)OCO4)ccnc2c1	97% (active)	6%	1	101% (active)	inactive	inactive	inactive	inactive
NC(=O)c1ccccc1OCC(=O)Nc1cccc(-c2ccc(-c3nc4ccc(C(F)(F)F)cc4[nH]3)cc2)c1	17%	58% (active)	-2	92% (active)	inactive	inactive	inactive	inactive
O=c1cc(NCCCNCc2ccc(Cl)c(Cl)c2)[nH]c2ccc(Cl)cc12	54% (active)	11%	1	101% (active)	inactive	inactive	inactive	inactive
CC(C)Oc1cc2c(cc1NS(=O)(=O)c1ccc(-c3ccc(Cl)cc3)cc1F)CCN(C)CC2	2%	29%	-1	88% (active)	inactive	inactive	inactive	inactive
COc1ccc(-n2ccnc2SCC(=O)Nc2cc(C(F)(F)F)ccc2Cl)c(OC)c1	76% (active)	0%	-8	98% (active)	inactive	inactive	inactive	inactive
CCOc1ccc2nc3cc([N+](=O)[O-])ccc3c(N)c2c1	100% (active)	67% (active)	3	99% (active)	inactive	inactive	inactive	inactive
CN(C)CCNC(=O)c1ccc2c(c1)ncn2-c1cc(OCc2ccccc2C(F)(F)F)c(C(N)=O)s1 (tested in a mixture with another compound)	8%	-9%	1	90% (active)	inactive	inactive	inactive	inactive
COc1ccc(CNc2cc(C)nc3sc4c(c23)CCC2(C4)OCCO2)cc1	2%	4%	-7	96% (active)	inactive	inactive	inactive	inactive
Cc1cccc2[nH]c(-c3cccc(-c4cccc(NC(=O)Nc5ccc(Cl)cc5)c4)c3)nc12	94% (active)	23%	-2	100% (active)	inactive	inactive	inactive	inactive
CCOc1ccc(C(=O)Nc2cc3c(c(C(F)(F)F)c2)CCNC3)cc1Cl	1%	4%	-4	91% (active)	inactive	inactive	inactive	inactive
O=C(Nc1ccc(Cl)cc1)Nc1cccc(-c2ccc(-c3nc4ccccc4[nH]3)cc2)c1	6%	19%	-3	87% (active)	inactive	inactive	inactive	inactive
CCCCc1cc(N2CCC(NC(C)=O)C2)nc(Nc2ccc(C)cc2)n1 (stereo not given)	1%	2%	-8	95% (active)	inactive	inactive	inactive	inactive
O=C(Nc1ccc([N+](=O)[O-])cc1)Nc1cc(C(F)(F)F)ccc1F	46%	8%	-4	89% (active)	inactive	inactive	inactive	inactive
CC(CN1CCN(C)CC1)C(=O)Nc1cccc(-c2ccc(-c3nc4ccccc4[nH]3)cc2)c1 (stereo not given)	38%	2%	-1	95% (active)	inactive	inactive	inactive	inactive

Compound	growth inhibition [1]	inhibition [2]	inhibition [3] [%]	growth inhibition [4]	outcome [5]	outcome [6]	outcome [7]	outcome [8]
NOCCCCOc1ccc(Br)cc1	-1%	0%	-2	99% (active)	inactive	inactive	inactive	inactive
Cc1nc2nc(N)nc(N)c2c(C)c1Cc1ccccc1Br	2%	65% (active)	1	92% (active)	inactive	inactive	inactive	inactive
Cc1cccc2[nH]c(=O)c([N+](=O)[O-])c(O)c12	-2%	-2%	-2	95% (active)	inactive	inactive	inactive	inactive
CCCCc1ccc(Cc2cnc3nc(N)nc(N)c3c2C)cc1	5%	64% (active)	5	96% (active)	inactive	inactive	inactive	inactive
CC(Sc1n[nH]c(-c2cccs2)n1)C(=O)c1c[nH]c2ccccc12 (stereo not given)	58% (active)	-8%	6	94% (active)	inactive	inactive	inactive	inactive
c1cncc(CCNCc2ccc(-c3cccc(-c4nc5ccccc5[nH]4)c3)cc2)c1	99% (active)	39%	-2	102% (active)	inactive	inactive	inactive	inactive
CCCCCN1CCN(Cc2cccc(NC(=O)c3ccc(Cl)c(Cl)c3)c2)CC1	33%	24%	3	90% (active)	inactive	inactive	inactive	inactive
CN1CCC(Oc2ccc(CN3CC[C@H](NC(=O)c4ccc(Cl)c(Cl)c4)C3)cc2Cl)C1 (stereo not given in full)	78% (active)	68% (active)	0	101% (active)	inactive	inactive	inactive	inactive
Cc1cccc2[nH]c(-c3ccc(-c4cccc(NC(=O)Nc5ccc(F)c(F)c5F)c4)cc3)nc12	89% (active)	40%	2	100% (active)	inactive	inactive	inactive	inactive
CCOc1ccccc1N1CCN(CCCNC(=O)/C(=C/C=C/c2cc3cc(Cl)c(Cl)cc3[nH]2)OC)CC1	93% (active)	45%	-4	98% (active)	inactive	inactive	inactive	inactive
COc1c(C2=CCN(CCCCNC(=O)c3ccc(-c4ccc(C#N)cc4)cc3)CC2)c(C)cc2c1C(C)(C)CCC2(C)C	88% (active)	18%	-2	92% (active)	inactive	inactive	inactive	inactive
COc1ccc(CCNc2nc(NCCc3cnc[nH]3)nc(NCc3cccc4ccccc34)n2)cc1OC	16%	2%	3	98% (active)	inactive	inactive	inactive	inactive
Cc1[nH]c2ccc(C#N)cc2c(=O)c1Br	61% (active)	2%	-1	91% (active)	inactive	inactive	inactive	inactive
O=C(NCc1ccc(Cl)cc1)c1ccc(C(=O)NCC2CCCN2CC2CCCCC2)cc1 (stereo not given)	10%	21%	-11	97% (active)	inactive	inactive	inactive	inactive
CCc1ccc(CN2CCC(CNC(=O)c3cc(-c4ccccc4Cl)cs3)C2)cc1 (stereo not given)	0%	14%	-2	98% (active)	inactive	inactive	inactive	inactive
O=C(/C=C/c1ccc(Cl)c(Cl)c1)NCCCCCN1CCCC(CNC(=O)Nc2ccc(C(F)(F)F)cc2)C1 (stereo not given)	7%	27%	-9	100% (active)	inactive	inactive	inactive	inactive
COc1ccc(CN(C)CCCOc2ccc(NC(=O)C=Cc3ccc(C(C)(C)C)cc3)cc2)cc1OC	87% (active)	14%	2	101% (active)	inactive	inactive	inactive	inactive
CNC(=O)C1Cc2c([nH]c3cc(Cl)ccc23)C2(CCN(CCc3ccccc3)CC2)N1 (stereo not given)	3%	14%	4	91% (active)	inactive	inactive	inactive	inactive
Cc1cc(=O)[nH]c2cc(Nc3ccnc(Nc4cccc(C(N)=O)c4)n3)ccc12	98% (active)	27%	-4	99% (active)	inactive	inactive	inactive	inactive
O=[N+]([O-])c1cccc(CNCC2CCN(CC3CCCCC3)CC2)c1	14%	11%	2	90% (active)	inactive	inactive	inactive	inactive
